Active and inactive are the calls of the source. The call rests on the fitted dose curve; in most records, active means well fitted curve in the direction sought with a large enough effect; inconclusive means small, poorly fitted or top-dose-only effect, or effect the other way, or another doubt; inactive means no such curve, though single readings can be large or run the other way.

For the assay, the target named is Pyruvate kinase PKLR (Homo sapiens) (UniProt P30613). In words: Secondary Concentration-Response Assay for Activators of Human Liver Pyruvate Kinase: for Probe SAR. Conditions: purified hPK-L, ATP production, Kinase-Glo luminescence; series mostly up to 58.3 µM. The method, boiled down: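 Purified human liver pyruvate kinase (0.1 nM) incubated 1 h at room temperature with compound, 0.5 mM PEP and 0.1 mM ADP in imidazole buffer pH 7.2; ATP formed read by Kinase-Glo luminescence, normalized to uninhibited wells.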
Pyruvate kinase PKLR (Homo sapiens), sequence (P30613 whole entry, looked up): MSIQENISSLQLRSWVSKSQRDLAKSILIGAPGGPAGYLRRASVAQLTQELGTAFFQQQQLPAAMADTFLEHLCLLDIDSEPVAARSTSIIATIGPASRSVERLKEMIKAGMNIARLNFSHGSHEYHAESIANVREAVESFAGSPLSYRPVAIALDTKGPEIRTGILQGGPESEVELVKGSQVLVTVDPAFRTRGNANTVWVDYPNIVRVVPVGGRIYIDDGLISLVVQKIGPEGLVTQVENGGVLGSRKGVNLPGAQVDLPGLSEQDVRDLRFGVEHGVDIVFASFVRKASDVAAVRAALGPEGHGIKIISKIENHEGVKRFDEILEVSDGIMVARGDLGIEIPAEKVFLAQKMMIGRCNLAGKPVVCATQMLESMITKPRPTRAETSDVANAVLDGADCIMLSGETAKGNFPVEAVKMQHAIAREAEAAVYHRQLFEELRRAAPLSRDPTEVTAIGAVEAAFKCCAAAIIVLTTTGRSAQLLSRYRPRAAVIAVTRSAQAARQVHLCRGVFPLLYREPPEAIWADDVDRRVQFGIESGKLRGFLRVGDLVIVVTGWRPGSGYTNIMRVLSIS
Take `Cc1ccc(N(C)S(=O)(=O)c2ccc3c(c2)CCC(=O)N3)cc1C`: the result was inactive.
The same measure for `Cc1nc(-c2ccc(S(=O)(=O)Nc3ccc(C)c(C)c3)s2)cs1`: “inactive”.
The same measure for `Cc1ccc2nc(-c3ccc(C)o3)c(Nc3ccc4c(c3)OCO4)n2c1`: “inactive”; for `COc1cccc(OC2=NS(=O)(=O)c3ccccc32)c1`: “inactive”; for `O=C1CCc2cc(S(=O)(=O)Nc3ccc(Cl)c(Cl)c3)c(F)cc2N1`: “inactive”.
The same measure for `O=C1CCc2cc(Cl)c(S(=O)(=O)Nc3ccc(Cl)c(Cl)c3)cc2N1`: “inactive”.
With `O=C1c2ccccc2C(=O)N1c1ccc2ncccc2c1`, the outcome was inactive.
`Cc1ccc(NS(=O)(=O)c2cc3c(cc2-c2ccsc2)NC(=O)CO3)cc1C`: the call was inactive.
The same measure for `Cc1ccc(NS(=O)(=O)c2cc3c(cc2-c2ccccc2)NC(=O)CO3)cc1C`: “inactive”; for `O=C1c2ccccc2C(=O)N1Cc1ccncc1`: “inactive”; for `O=C1c2ccccc2C(=O)N1Cc1cccnc1`: “inactive”.
The same measure for `Cc1ccc(-c2nc3ccc(Cl)cn3c2Nc2ccccc2)o1`: “inactive”.
The same measure for `Cc1ccc(NS(=O)(=O)c2ccc(N3CCCC3=O)cc2)cc1C`: “inactive”; for `O=C1CCc2cc(S(=O)(=O)Nc3ccc4ccccc4c3)ccc2N1`: “inactive”; for `COc1ccc(-c2nc3cccc(C)n3c2Nc2ccc(C)cc2)cc1`: “inactive”.
Consider `Cc1ccc(NS(=O)(=O)c2cc3c(cc2-c2cn[nH]c2)NC(=O)CO3)cc1C`, for which the outcome was inactive.
For `Cc1ccc(NS(=O)(=O)c2ccc3c(c2)CCCC(=O)N3)cc1C` the value was “inactive”; for `Cc1ccc(NS(=O)(=O)c2ccc3c(c2)CCC(C)(C)O3)cc1C`, “inactive”.
For `Cc1ccc(NS(=O)(=O)c2cc3c(cc2-c2ccco2)NC(=O)CO3)cc1C` the value was “inactive”; for `O=C1CCc2cc(S(=O)(=O)Nc3cccc(C(F)(F)F)c3)ccc2N1`, “inactive”.
For the molecule `O=C1CCc2cc(S(=O)(=O)Nc3cccc(B(O)O)c3)ccc2N1`, the molecule was called inactive.
For `Cc1ccc(NS(=O)(=O)c2ccc3c(c2)N(C)C(=O)CO3)cc1C` the value was “inactive”.
Turning to `CSc1cc2c(s1)c1cnn(Cc3cccc(N)c3)c(=O)c1n2C`, the result was inactive.
For `COc1ccc(N2C(=O)c3ccccc3C2=O)cc1` the value was “inactive”; for `Cc1c(Cl)cccc1NS(=O)(=O)c1cc2c(cc1Cl)CCC(=O)N2`, “inactive”; for `O=C1CCc2cc(S(=O)(=O)Nc3ccc(F)cc3)ccc2N1`, “inactive”.
On to `Cc1ccc(NS(=O)(=O)c2cccc(C(=O)O)c2)cc1C`, for which the call was inactive.
For `Cc1ccccc1NS(=O)(=O)c1ccc2c(c1)CCC(=O)N2` the value was “inactive”.
For `Cc1ccc(NS(=O)(=O)c2ccc3c(c2)CCC(=O)N3)cc1F` the value was “inactive”; for `O=C1c2ccccc2C(=O)N1c1ccccc1O`, “inactive”; for `N#Cc1cccc(NS(=O)(=O)c2ccc3c(c2)CCC(=O)N3)c1`, “inactive”.
As to `Cc1ccc(NS(=O)(=O)c2ccc3c(ccn3C)c2)cc1C`, the molecule was called inactive.
`O=S1(=O)N=C(Oc2ccccc2)c2ccccc21`: the molecule was classed as inactive.

Source of the values: PubChem BioAssay AID2535 (National Center for Advancing Translational Sciences (NCATS), 2010).
